Results as given in PubChem BioAssay (NCATS).
Records with an inconclusive call do not appear. Unmarked numbers belong to inactive results. Calls of active or inactive are those of the source. Calls come from the whole dose curve; as a rule, active = well fitted curve in the direction sought with a large enough effect; inconclusive = small, poorly fitted or top-dose-only effect, or another doubt; inactive = no such curve, though single readings can be large; an effect the other way counts as inactive or inconclusive.

Experiment: qHTS for activators of dead-cell proteases activity screened against the NCATS CANVASS Library (AID 1347392);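 note: luminescence from protease leaking out of membrane-damaged cells cleaving impermeant substrate; rising signal means more cytotoxicity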; for activation (cytotoxicity): 0% is about no effect
Conditions: HepG2 cytotoxicity, dead-cell protease luminescence, 5 h; series mostly up to 46.1 µM; activation (cytotoxicity): at the top concentration
Procedure, shortened: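 HepG2 cells, 2000/well, attached 18 h at 37C, then exposed to compounds (11-point qHTS) for 5 h. Dead-cell protease release read as luminescence from cell-impermeant AAF-aminoluciferin substrate after 15 min at room temperature.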
Potency is the fitted concentration of half-maximal effect.

| Compound | activation (cytotoxicity) | Potency |
| --- | --- | --- |
| CC1=CC2CC[C@@H]3[C@@H](C)C[C@H](C)[C@@H](C1)N23 (some centres undefined) | 3.58% |  |
| CC=C1CN(C=O)[C@H]2C[C@@H]1[C@@H](C(=O)OC)[C@@]13CCOC21Nc1ccccc13 (some centres undefined) | 1.09% |  |
| C[C@@H]1CC[C@@H](c2ccoc2)N2C[C@@]3(CC[C@@H]12)CS[C@@]1(CC[C@H]2[C@H](C)CC[C@@H](c4ccoc4)N2[C@@H]1O)C3 |  | 11.7 µM (active) |
| CCN1C[C@]2(C)CC[C@@H](O)[C@]34C1[C@H](C[C@H]23)C12CCC(CC14)[C@](O)(CO)[C@H]2O (some centres undefined) | 1.36% |  |
| CO[C@@H](/C=C/CC/C=C/C(=O)O)[C@@H](O)[C@H](C)[C@@H](O)/C(C)=C/[C@H](C)C(=O)CCCC1CC(=O)NC(=O)C1 | 1.24% |  |
| CCCC[C@@H]1CC[C@H]2CCCC(CCC)N12 (some centres undefined) | -2.23% |  |
| C[C@]12CC(O)C3[C@@H](CCC4C[C@@H](O)CC[C@@]43CO)[C@@]1(O)CCC2C1=CC(=O)OC1 (some centres undefined) | -1.68% |  |
| CO[C@@H](/C=C/CC/C=C/C(=O)O)[C@@H](O)[C@H](C)/C=C(\C)[C@@H](O)[C@H](C)C(=O)CCCC1CC(=O)NC(=O)C1 | -1.09% |  |
| O=C(c1ccccc1O)c1[nH]c(Cl)c(Cl)c1-n1c(C(=O)c2ccccc2O)cc(Cl)c1Cl | -1.92% |  |
| CC[C@@H]1CN2CC[C@@]3(O)C(=Nc4cccc(OC)c43)[C@@H]2C[C@@H]1/C(=C\OC)C(=O)OC | -1.13% |  |
| c1ccc2c3c([nH]c2c1)CNCC3 | -1.22% |  |
| CNCCc1ccccc1 | 0.573% |  |
| CO[C@H](c1ccccc1)[C@H]1NC(=O)C(C)NC(=O)C(C[C@@H](C)CO)N(C)C(=O)[C@@H](C(O)c2cn(C(C)(C)C3CO3)c3ccccc23)NC(=O)C(C(C)C=C(C)C)NC(=O)C(CC(C)C)N(C)C(=O)C(C(C)C)NC1=O (some centres undefined) | -0.777% [at 27.5 µM] |  |
| CC1=CC(=O)C2=C(C)C[C@H](O)[C@@H]3[C@H](OC(=O)[C@@H]3C)[C@@H]12 | -1.97% |  |
| CCN1C[C@]2(C)CC[C@H](O)[C@]34C1C(C[C@H]23)[C@@]12CC[C@H](CC14)[C@](O)(COC(=O)c1ccc(OC)c(OC)c1)[C@H]2O (some centres undefined) | -1.21% |  |
| CCC(=O)CCCCC[C@@H]1NC(=O)[C@H]2CCCCN2C(=O)[C@H]([C@@H](C)CC)NC(=O)[C@H](Cc2cn(OC)c3ccccc23)NC1=O | -1.99% |  |

Experiment: qHTS for inhibitors of ER calcium dysfunction: SERCaMP assay screened against the NCATS CANVASS Library (AID 1347393); note: nearly all actives have a fitted effect of over 40% in size;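 for activity change, negative = inhibition: % is set by controls: 0 for no effect and ±100 for the full control effect; lower secreted reporter signal means inhibitor of ER calcium depletion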
Conditions: SH-SY5Y GLuc-SERCaMP secretion, thapsigargin, luminescence; series mostly up to 76.6 µM; activity change, negative = inhibition: at the top concentration
Procedure, shortened: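 SH-SY5Y GLuc-SERCaMP, 1000 cells/well, 4 h attach; cpd 16 h, 37C/5% CO2; thapsigargin (added as 6x 600 nM) 4 h; coelenterazine; luminescence. Reduced reporter release = ER Ca stabilization.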

| Compound | activity change, negative = inhibition | Potency |
| --- | --- | --- |
| CC1=CC2CC[C@@H]3[C@@H](C)C[C@H](C)[C@@H](C1)N23 (some centres undefined) | -24.3% |  |
| CCN1C[C@]2(C)CC[C@@H](O)[C@]34C1[C@H](C[C@H]23)C12CCC(CC14)[C@](O)(CO)[C@H]2O (some centres undefined) | -28% |  |
| CO[C@@H](/C=C/CC/C=C/C(=O)O)[C@@H](O)[C@H](C)[C@@H](O)/C(C)=C/[C@H](C)C(=O)CCCC1CC(=O)NC(=O)C1 | -12.4% |  |
| C[C@]12CC(O)C3[C@@H](CCC4C[C@@H](O)CC[C@@]43CO)[C@@]1(O)CCC2C1=CC(=O)OC1 (some centres undefined) | -3.25% |  |
| CO[C@@H](/C=C/CC/C=C/C(=O)O)[C@@H](O)[C@H](C)/C=C(\C)[C@@H](O)[C@H](C)C(=O)CCCC1CC(=O)NC(=O)C1 | 26.9% |  |
| O=C(c1ccccc1O)c1[nH]c(Cl)c(Cl)c1-n1c(C(=O)c2ccccc2O)cc(Cl)c1Cl | -7.42% |  |
| CNCCc1ccccc1 | 1.27% |  |
| CC1=CC(=O)C2=C(C)C[C@H](O)[C@@H]3[C@H](OC(=O)[C@@H]3C)[C@@H]12 |  | 34.3 µM (active) |
| CCN1C[C@]2(C)CC[C@H](O)[C@]34C1C(C[C@H]23)[C@@]12CC[C@H](CC14)[C@](O)(COC(=O)c1ccc(OC)c(OC)c1)[C@H]2O (some centres undefined) |  | 10.8 µM (active) |
| CCC(=O)CCCCC[C@@H]1NC(=O)[C@H]2CCCCN2C(=O)[C@H]([C@@H](C)CC)NC(=O)[C@H](Cc2cn(OC)c3ccccc23)NC1=O | 152% |  |

Experiment: qHTS for inhibitors of Wild type Zika virus screened against the NCATS CANVASS Library (AID 1347396);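 for activity change, negative = antiviral: ATP luminescence of surviving cells so rescue from viral cell killing; % is set by controls: 0 for no effect and ±100 for the full control effect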
Conditions: Vero cells, Zika virus CPE, CellTiter-Glo, 72 h; series mostly up to 45.9 µM; activity change, negative = antiviral: at the top concentration
Procedure, shortened: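 Using ATP-based luminescence (CellTiter Glo), this screen scores rescue of Vero 766 cells from wild-type Zika killing at 72 h post-infection. Compounds are tested in a concentration series.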

| Compound | activity change, negative = antiviral | Potency |
| --- | --- | --- |
| CC1=CC2CC[C@@H]3[C@@H](C)C[C@H](C)[C@@H](C1)N23 (some centres undefined) | -7.36% |  |
| CC=C1CN(C=O)[C@H]2C[C@@H]1[C@@H](C(=O)OC)[C@@]13CCOC21Nc1ccccc13 (some centres undefined) | -0.687% |  |
| CO[C@@H](/C=C/CC/C=C/C(=O)O)[C@@H](O)[C@H](C)[C@@H](O)/C(C)=C/[C@H](C)C(=O)CCCC1CC(=O)NC(=O)C1 | -9.8% |  |
| CCCC[C@@H]1CC[C@H]2CCCC(CCC)N12 (some centres undefined) | -20.4% |  |
| C[C@]12CC(O)C3[C@@H](CCC4C[C@@H](O)CC[C@@]43CO)[C@@]1(O)CCC2C1=CC(=O)OC1 (some centres undefined) | 1.08% |  |
| CO[C@@H](/C=C/CC/C=C/C(=O)O)[C@@H](O)[C@H](C)/C=C(\C)[C@@H](O)[C@H](C)C(=O)CCCC1CC(=O)NC(=O)C1 | -10.2% |  |
| CC[C@@H]1CN2CC[C@@]3(O)C(=Nc4cccc(OC)c43)[C@@H]2C[C@@H]1/C(=C\OC)C(=O)OC | -5.89% |  |
| c1ccc2c3c([nH]c2c1)CNCC3 | 2.35% |  |
| CNCCc1ccccc1 | 4.81% |  |
| CCCCC[C@@H]1OC(=O)[C@@H](C)N(C)C(=O)[C@H](CCCCC)OC(=O)C(C)N(C)C(=O)[C@H](CCCCC)OC(=O)[C@@H](C)N(C)C(=O)[C@H](CCCCC)OC(=O)C(C)N(C)C1=O (some centres undefined) |  | 11.7 µM (active) |
| CO[C@H](c1ccccc1)[C@H]1NC(=O)C(C)NC(=O)C(C[C@@H](C)CO)N(C)C(=O)[C@@H](C(O)c2cn(C(C)(C)C3CO3)c3ccccc23)NC(=O)C(C(C)C=C(C)C)NC(=O)C(CC(C)C)N(C)C(=O)C(C(C)C)NC1=O (some centres undefined) | -10.9% [at 27.4 µM] |  |
| CC1=CC(=O)C2=C(C)C[C@H](O)[C@@H]3[C@H](OC(=O)[C@@H]3C)[C@@H]12 | -1.51% |  |
| CCN1C[C@]2(C)CC[C@H](O)[C@]34C1C(C[C@H]23)[C@@]12CC[C@H](CC14)[C@](O)(COC(=O)c1ccc(OC)c(OC)c1)[C@H]2O (some centres undefined) | 4.53% |  |
